Screens as filed in PubChem BioAssay.
This is a sample that favours compounds with a hit; in the whole collection about 17% have one here.
HepG2 tox: counter-screen for TGF-b inhibitors: cytotoxicity in HepG2 cells; HepG2 CAGA-GFP viability, ATP luminescence, 18 h; Potency, µM (doses to about 46.1 µM), without a hit: top-dose activity change, negative = cytotoxicity, usual class: cytotoxic; 410,000 tested, 0.76% active; AID 588856
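CellTiter-Glo luminescence gave cytotoxicity after 18 hours at 37 degrees C. The cells were HepG2 CAGA-GFP in 1% FBS DMEM, stimulated with 500 pg/mL TGF-beta after compound addition. %Activity was normalised to no-cell wells (complete cell-killing) and DMSO (no toxicity), and curves were fitted and classified.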
TGFb inhibitor: blocks TGF-b signaling. 410,000 tested, 1.2% active. Potency, µM (top dose mostly 46.1 µM), inactives show at the highest dose activity, negative = inhibition, hits mostly inhibitors. HepG2 CAGA-GFP TGF-b/SMAD3 reporter, GFP fluorescence, 18 h; TGF-beta stimulated, 500 pg/mL final; also: % is scaled to controls: 0 for no effect and ±100 for the full control effect; nearly all actives have a fitted effect of over 65% in size
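Inhibition was scored as loss of TGF-beta-induced (500 pg/mL final, 18 hours, 37 degrees C) GFP in HEPG2 cells carrying a CAGA-GFP reporter, in DMEM with 1% FBS. Well GFP was summed per cell; Activity was normalised to unstimulated and stimulated DMSO wells, then concentration-response fitting.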
TDP1 cell CPT: DT40-hTDP1 cell growth loss with CPT. chicken DT40 Tdp1-/-;hTDP1 cells + 20 nM CPT, ATP luminescence, 48 h. Potency, µM (series often up to 46.2 µM), inactives show top-dose activity change, negative = growth inhibition, hits mostly inhibitors. 420,000 tested, 12% active. AID 686979; also: % is scaled to controls: 0 for no effect and ±100 for the full control effect; nearly all actives have a fitted effect of over 55% in size
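Chicken DT40 Tdp1-/- cells stably complemented with human TDP1 were seeded at 400 cells/well in medium containing 20 nM camptothecin, exposed to pin-transferred compounds, and grown at 37 °C for at least 48 hr. Viability was read as ATP luminescence.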
ATXN2 expr inh: ATXN2 expression inhibition | HEK-293 ATXN2-luciferase reporter, luminescence, 24 h | Potency, µM (series often up to 57 µM), for inactives: at the top dose activity change, negative = inhibition, usual class: inhibitors | 360,000 tested, 0.72% active | AID 1745845; also: % is scaled to controls: 0 for no effect and ±100 for the full control effect; nearly all actives have a fitted effect of over 55% in size
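ATXN2-luciferase reporter cells (luciferase flanked by upstream and downstream ATXN2 gene portions) were treated 24 h at 37 °C with compounds at up to 57 uM. SteadyGlo luminescence gave expression; GF-AFC fluorescence gave viability.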
ATXN viability: reduces viability in counter-screen for ATXN expression inhibitors; S2 cells (HEK-293 line with an ATXN2-luciferase reporter) viability, CellTiter-Fluor protease fluorescence, 24 h; Potency, µM (doses to about 56.7 µM), most hits filed as cytotoxic; 400,000 tested, 0.49% active; also: nearly all actives have a fitted effect of over 40% in size
TDP1 cell noCPT: qHTS for Inhibitors of human tyrosyl-DNA phosphodiesterase 1 (TDP1): qHTS in cells in absence of CPT | 420,000 tested, 15% active | DT40 Tdp1-/- hTDP1 cells, no CPT, ATP luminescence, 48 h | AID 686978, 2013 | Potency, µM (doses to about 46.2 µM), for inactives: at the highest dose activity change, negative = growth inhibition, most hits filed as inhibitors; also: % is scaled to controls: 0 for no effect and ±100 for the full control effect; nearly all actives have a fitted effect of over 55% in size
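Growth of hTDP1-complemented DT40 Tdp1-knockout cells is measured by ATP luminescence after at least 48 hr compound exposure at 37 °C, with DMSO substituting for the 20 nM CPT used in the parallel screen.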
* hit, by the source's call; i = inactive; ? = inconclusive; / = no result shown; ! = not confirmed by another sample; [ ] = dose if it differs, or a comment. Calls follow the shape of the dose curve; as a rule, active = well fitted curve in the direction sought with a large enough effect; inconclusive = small, poorly fitted or top-dose-only effect, or another doubt; inactive = no such curve, though single readings can be large; an effect the other way counts as inactive or inconclusive. Potency is read from the fitted curve at half-maximal effect.

SMILES | HepG2 tox | TGFb inhibitor | TDP1 cell CPT | ATXN2 expr inh | ATXN viability | TDP1 cell noCPT
Cc1cc(C(=O)N2CCc3ccccc3C2)no1 | -1% | -6% | 15% | 8% | i | -1%
C=CCOC(=O)Nc1ccc(Cl)cc1NC(=O)OCC=C | -3% | 2% | -19% | 36% | i | -18%
Cc1cccc(OC(=O)Cn2c(C(F)(F)F)nc3ccccc32)c1 | -2% | -24% | ? | -11% | i | ?
Cc1ccc(NC(=O)c2cc(S(=O)(=O)NCCC3=CCCCC3)ccc2F)cc1F | -82% | ? | ? | ? | ? | 16µM*
COC(=O)c1[nH]c2ccccc2c1NC(=O)CN1CCN(c2cccc(Cl)c2)CC1 | -12% | ? | 26µM* | -10% | i | 16µM*
CCCCc1c(C)nc2ccc(C)cc2c1SCCC(=O)O | -12% | -16% | ? | 17% | i | 9.2µM*
Cc1occc1C(=O)Nc1nnc(-c2cccs2)s1 | 4% | 2% | 40% | 25% | ? | -15%
CS(=O)(=O)c1cccc(-c2nnc(NC(=O)C3=COCCO3)o2)c1 | -8% | -2% | 11% | 7% | i | -5%
N=c1c(S(=O)(=O)c2ccccc2)cc2c(=O)n3ccccc3nc2n1C1CCCCC1 | -5% | ? | 26µM* | -7% | i | 15µM*
COc1ccccc1/C=C(/C(=O)OCC(=O)N(C)Cc1ccccc1)c1ccccc1 | -1% | -15% | ? | -14% | i | 13µM*
CN(C)S(=O)(=O)c1ccc(C(=O)Nc2ccc(-n3nncc3-c3ccccc3)cc2)cc1 | -9% | 3% | 21µM* | / | / | 15µM*
O=S(=O)(NCC(Nc1ccc(Cl)cc1)c1ccccc1)c1ccccc1 (stereo unspecified) | 16µM*! | ? | ? | ? | / | 16µM*
COc1cc(C2C(C#N)=C(N)Oc3cc(N)ccc32)cc(OC)c1OC (stereo unspecified) | -2% | -18% | 0.92µM* | 26% | ? | 0.65µM*
C=CCn1c(SCC(=O)c2ccc(OC)cc2)nnc1-c1cc2cccc(OC)c2o1 | -34% | 19% | -9% | -12% | i | ?
Nc1ccc2ccccc2c1C(=O)c1ccccc1 | -2% | 8% | -6% | -15% | i | ?
CC(=O)C[n+]1cccc2cc(Cl)ccc21 | 1% | 5% | -19% | / | / | -28%
C[C@@H]1[C@H](c2ccccc2)OCCS(=O)(=O)N1Cc1ccccc1Br | 7% | ? | ? | / | / | ?
O=S(=O)(c1ccc(Br)cc1)c1nc(-c2ccco2)oc1NCC1CCCO1 (stereo unspecified) | 11% | 2% | 3% | -4% | i | -16%
COCCCN1C(=O)C(CC(=O)NC2CCCCC2)CC(C(=O)N(C(C)C)C(C)C)=C1C (stereo unspecified) | 10% | 2% | -9% | 9% | i | 2%
Cc1ccc([N+](=O)[O-])cc1NC(=O)C(Sc1ccccc1)c1ccccc1 (stereo unspecified) | 2% | -10% | ? | -3% | i | 16µM*
C=CCNCC(=O)Nc1sc2c(c1C(=O)Nc1ccc(OC)cc1OC)CCC2 | 2% | -1% | ? | -2% | i | ?
COc1ccccc1N1CCN(c2nc(CNC(=O)c3ccc(C)c(C)c3)nc3ccccc23)CC1 | / | / | 0% | / | ? | -29%
Cc1nn(CC(=O)NCCc2ccc(Cl)cc2)c(=O)c2cc3cc(F)ccc3n12 | 0% | 22% | -4% | 6% | i | -1%
CC1(C)CC2(CCO1)N1CC3(C)CN2CC(C)(C1)C3O (stereo unspecified) | 0% | -11% | 1% | 4% | i | -6%
CCc1cccc(NC(=O)c2cccc3c2C(=O)N(C2CCCCC2)C3)c1 | -10% | -7% | ? | 4% | i | 18µM*
SMILES | HepG2 tox | TGFb inhibitor | TDP1 cell CPT | ATXN2 expr inh | ATXN viability | TDP1 cell noCPT
COc1ccccc1-c1ccc(SCc2ccccc2)nn1 | -4% | -1% | ? | 33% | i | 21µM*
Cc1ccc2nc(-c3cccnc3)c(Nc3ccccc3C)n2c1 | -29% | -28% | 16µM* | -33% | ? | ?
O=C(Cn1c(-c2cccs2)cc2cc(F)ccc21)NCCCN1CCN(c2ccccc2F)CC1 | -36% | ? | 21µM* | -24% | ? | 21µM*
O=C(NCc1nnc(SCC(=O)N2CCCCC2)o1)c1c(F)cccc1Cl | 2% | -4% | 13% | 0% | i | 30%
Cc1cc(-c2ccc(S(=O)(=O)N(C)Cc3ccccc3)cc2)on1 | -2% | 5% | -6% | -16% | i | -5%
COCCCn1c(=O)c2sccc2n2c(CCCC(=O)N(C)Cc3ccco3)nnc12 | -5% | 5% | -2% | 0% | i | -2%
CC(Oc1cccc(Cl)c1)C(=O)Nc1cc(=O)n(C)c(=O)n1C (stereo unspecified) | 0% | 10% | ? | -14% | i | 13µM*
O=C(Nc1ccc2c(c1)OCCO2)C(CCc1ccccc1)N1CCC(Cc2ccccc2)CC1 (stereo unspecified) | -3% | -24% | ? | 60% | i | 16µM*
CCc1ccc(CN2CCCC(CCC(=O)N3CCN(c4ccccn4)CC3)C2)o1 (stereo unspecified) | -27% | ? | ? | / | i | 16µM*
Cc1ccc(NS(=O)(=O)c2ccc(NC(=O)c3ccccc3C(=O)O)cc2)c(C)c1 | -18% | 6% | -1% | -9% | i | -1%
CCC(C)NC(=O)CSc1nnc(-c2cc(-c3cccs3)nc3ccccc23)o1 (stereo unspecified) | -17% | -12% | ? | -6% | i | 18µM*
